The values below come from PubChem BioAssay (NCATS).

Each structure is given as a SMILES string. Results filed as inconclusive are left out. Entries that show only a call come without a potency. Activity calls are given as the source filed them. Unless noted, calls come from the whole dose curve; as a rule, active = well fitted curve in the direction sought with a large enough effect; inconclusive = small, poorly fitted or top-dose-only effect, or another doubt; inactive = no such curve, though single readings can be large; an effect the other way counts as inactive or inconclusive.

Glucagon-like peptide 1 receptor (Homo sapiens), sequence (P43220 whole entry, looked up): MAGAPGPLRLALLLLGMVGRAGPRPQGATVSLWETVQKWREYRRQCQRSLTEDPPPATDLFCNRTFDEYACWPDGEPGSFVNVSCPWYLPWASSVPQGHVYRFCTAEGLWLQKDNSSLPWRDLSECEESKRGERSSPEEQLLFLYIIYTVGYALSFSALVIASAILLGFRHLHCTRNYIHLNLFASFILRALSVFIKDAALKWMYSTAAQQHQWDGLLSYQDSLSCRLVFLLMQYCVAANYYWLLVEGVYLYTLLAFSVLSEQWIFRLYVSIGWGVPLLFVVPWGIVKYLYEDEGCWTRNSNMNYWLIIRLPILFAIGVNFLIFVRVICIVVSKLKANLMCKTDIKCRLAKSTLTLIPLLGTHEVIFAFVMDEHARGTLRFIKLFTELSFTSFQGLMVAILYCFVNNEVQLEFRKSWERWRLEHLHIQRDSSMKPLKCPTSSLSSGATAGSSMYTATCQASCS
Glutaminase kidney isoform, mitochondrial (Homo sapiens), sequence (O94925 whole entry, looked up, canonical isoform): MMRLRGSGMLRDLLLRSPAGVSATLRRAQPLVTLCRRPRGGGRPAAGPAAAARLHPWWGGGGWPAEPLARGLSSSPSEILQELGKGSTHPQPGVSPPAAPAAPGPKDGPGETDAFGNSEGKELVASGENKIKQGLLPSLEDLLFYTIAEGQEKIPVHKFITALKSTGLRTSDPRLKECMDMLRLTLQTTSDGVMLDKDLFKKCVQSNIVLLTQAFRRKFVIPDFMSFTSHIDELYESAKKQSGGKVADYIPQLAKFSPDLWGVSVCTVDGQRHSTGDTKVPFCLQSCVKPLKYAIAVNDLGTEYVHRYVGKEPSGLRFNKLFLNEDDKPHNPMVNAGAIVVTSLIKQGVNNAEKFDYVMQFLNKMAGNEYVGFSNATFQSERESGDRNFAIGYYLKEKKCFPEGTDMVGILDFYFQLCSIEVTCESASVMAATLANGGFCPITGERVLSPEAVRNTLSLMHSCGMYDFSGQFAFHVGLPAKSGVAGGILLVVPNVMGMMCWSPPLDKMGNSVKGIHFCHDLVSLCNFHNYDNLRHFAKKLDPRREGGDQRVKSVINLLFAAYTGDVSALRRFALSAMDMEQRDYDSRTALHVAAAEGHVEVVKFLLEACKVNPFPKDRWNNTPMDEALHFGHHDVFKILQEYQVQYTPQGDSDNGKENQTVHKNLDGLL

Tested on in one assay: not listed separately
The assay can be described thus: S16 Schwann cell viability assay (CellTiter-Glo assay) (AID 624031). Note: nearly all actives have a fitted effect of over 70% in size. Note: potency is the fitted concentration of half-maximal effect. The following applies: S16 rat Schwann cells viability, 24 h; series mostly up to 57.5 µM. In short, it runs like this:
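Native S16 rat Schwann cells, 500-750 cells/well in DMEM with 10% FBS, dosed with compound after overnight culture and incubated 24h at 37 degree Celsius/5% CO2. Viability by CellTiter-Glo luminescence; % activity normalized to no-cell wells and DMSO-treated cells.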
For orientation: Cellular ATP, detected with luciferase, serves as a proxy for viable cell number.
`O=C(CCCCCCC(=O)Nc1ccccc1)NO`: the Potency result was “inactive”.

Consider `CC(=O)O[C@]1(C(C)=O)CC[C@H]2[C@@H]3C=C(Cl)C4=CC(=O)[C@@H]5C[C@@H]5[C@]4(C)[C@H]3CC[C@@]21C`, for which the Potency entry is “inactive”.

For the molecule `COc1ccc(Cc2nccc3cc(OC)c(OC)cc23)cc1OC`, the Potency result was “inactive”.

Regarding `O=C1Nc2ccc(Cl)cc2C(C#CC2CC2)(C(F)(F)F)O1` (stereo not drawn), the Potency result was “inactive”.

Regarding `O=C(O)c1c(Cl)c(Cl)c(Cl)c(Cl)c1-c1c2cc(I)c(=O)c(I)c-2oc2c(I)c(O)c(I)cc12`, the Potency result was “inactive”.

`NC(N)=Nc1nc(CSCC/C(N)=N/S(N)(=O)=O)cs1`: the Potency result is “inactive”.

`Clc1ccc(COC(Cn2ccnc2)c2ccc(Cl)cc2Cl)cc1` (stereo not drawn): the Potency result is “inactive”.

With `CCN(CC)C(=O)c1ccc(O)c(OC)c1`, the Potency result is “inactive”.

In the case of `Clc1ccc(Cn2c(CN3CCCC3)nc3ccccc32)cc1`, the Potency result is “inactive”.

As to `CC/C(=C(\c1ccccc1)c1ccc(OCCN(C)C)cc1)c1ccccc1`, the Potency is 32.2 µM (active).

Consider `CC(C)OC(=O)C(C)(C)Oc1ccc(C(=O)c2ccc(Cl)cc2)cc1`, for which the Potency result was “inactive”.

Tested on in the next assay: not listed separately
The assay is described as follows: S16 Schwann cell PMP22 intronic element firefly luciferase assay (AID 624032). Note: nearly all actives have a fitted effect of over 30% in size. Note: potency is the fitted concentration of half-maximal effect. To be noted: S16 rat Schwann cells, PMP22 element FLuc, 24 h; series mostly up to 57.5 µM. In short, it runs like this:
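Luciferase reporter of PMP22 intronic-element expression in stably transfected S16 rat Schwann cells, read by ONE-Glo luminescence after 24 h compound exposure at 37 C. Activity scaled between DMSO (0%) and positive-control PTC124; concentration-effect curves quality-classified.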
As for `COc1cc2ncnc(Nc3ccc(F)c(Cl)c3)c2cc1OCCCN1CCOCC1`, the Potency was 36.1 µM (active).

As for `NC(N)=Nc1nc(CSCC/C(N)=N/S(N)(=O)=O)cs1`, the Potency entry is “inactive”.

As to `CCN(CC)C(=O)c1ccc(O)c(OC)c1`, the Potency entry is “inactive”.

In the case of `O=C(NCCN1CCOCC1)c1ccc(Cl)cc1`, the Potency result is “inactive”.

As to `COCCCCC(=NOCCN)c1ccc(C(F)(F)F)cc1`, the Potency result is “inactive”.

As to `CC(C)OC(=O)C(C)(C)Oc1ccc(C(=O)c2ccc(Cl)cc2)cc1`, the Potency result was “inactive”.

Tested on in the next assay: not listed separately
The assay can be described thus: S16 Schwann cell PMP22 intronic element beta-lactamase assay (AID 624044; calls by dose curve; note: nearly all actives have a fitted effect of over 15% in size; note: potency is the fitted concentration of half-maximal effect). The following applies: S16 rat Schwann cells, PMP22 element beta-lactamase FRET, 24 h; series mostly up to 38.3 µM. Put shortly: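 Beta-lactamase reporter under a PMP22 intronic regulatory element in stable S16 rat Schwann cells; 24 h compound exposure. 460 nm blue signal normalized between DMSO (0%) and potassium clavulanate, with 535 nm FRET tracking viability; curves classed by r2 and response.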
On to `O=C(CCCCCCC(=O)Nc1ccccc1)NO`, for which the Potency was 2.24 µM (active).

As to `O=C1Nc2ccc(Cl)cc2C(C#CC2CC2)(C(F)(F)F)O1` (stereo not drawn), the Potency result was “inactive”.

Turning to `COc1cc2ncnc(Nc3ccc(F)c(Cl)c3)c2cc1OCCCN1CCOCC1`, the Potency result is “inactive”.

For `O=C(O)c1c(Cl)c(Cl)c(Cl)c(Cl)c1-c1c2cc(I)c(=O)c(I)c-2oc2c(I)c(O)c(I)cc12`, the Potency entry is “inactive”.

As for `Clc1ccc(COC(Cn2ccnc2)c2ccc(Cl)cc2Cl)cc1` (stereo not drawn), the Potency result is “inactive”.

As for `Clc1ccc(Cn2c(CN3CCCC3)nc3ccccc32)cc1`, the Potency entry was “inactive”.

In the case of `COCCCCC(=NOCCN)c1ccc(C(F)(F)F)cc1`, the Potency entry is “inactive”.

The next assay has as its target Glutaminase kidney isoform, mitochondrial (Homo sapiens) (UniProt O94925). The assay is described as follows: qHTS for Inhibitors of Glutaminase (GLS): LOPAC Validation (AID 624146).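 Note: glutamate product detected by oxidase and peroxidase coupled Amplex red fluorescence gain; nearly all actives have a fitted effect of over 60% in size.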 To be noted: glutaminase enzyme activity inhibition; series mostly up to 46.1 µM. In short, it runs like this:
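hKGA; 45 mM KH2PO4 pH 8.2 + 0.02% Tween-20; cpd via pin tool; 1 mM Gln soln; GluOx/HRP/Amplex Red; RT 30 min; fluor. t0 & final.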
On the technique in general: Quantitative high-throughput screening tests each substance at several concentrations.
For the molecule `CC(=O)O[C@]1(C(C)=O)CC[C@H]2[C@@H]3C=C(Cl)C4=CC(=O)[C@@H]5C[C@@H]5[C@]4(C)[C@H]3CC[C@@]21C`, the Potency result is “inactive”.

Turning to `COc1ccc(Cc2nccc3cc(OC)c(OC)cc23)cc1OC`, the Potency entry is “inactive”.

Take `C[N+](C)(C)CC(=O)O`: the Potency entry is “inactive”.

As to `COC(=O)[C@@H]1[C@H]2C[C@H]3c4[nH]c5ccccc5c4CCN3C[C@@H]2CC[C@@H]1O`, the Potency entry was “inactive”.

For `O=c1cc(-c2ccc(O)cc2)oc2cc(O)cc(O)c12`, the Potency result is “inactive”.

For `Clc1ccc(C(c2ccc(Cl)cc2)n2cc[n+](CC(OCc3ccc(Cl)cc3Cl)c3ccc(Cl)cc3Cl)c2)cc1` (stereo not drawn), the Potency entry is “inactive”.

On to `O=c1c(-c2ccc(O)cc2)coc2cc(O)ccc12`, for which the Potency result was “inactive”.

In the case of `O=C(NCCN1CCOCC1)c1ccc(Cl)cc1`, the Potency result was “inactive”.

`Clc1ccc(Cn2c(CN3CCCC3)nc3ccccc32)cc1`: the Potency entry was “inactive”.

`CC/C(=C(\c1ccccc1)c1ccc(OCCN(C)C)cc1)c1ccccc1`: the Potency result was “inactive”.

Consider `COc1cccc(-c2cc(=O)c3ccccc3o2)c1N`, for which the Potency entry was “inactive”.

For the molecule `CC(C)OC(=O)C(C)(C)Oc1ccc(C(=O)c2ccc(Cl)cc2)cc1`, the Potency result was “inactive”.

Tested on in a further assay: not listed separately
The assay can be described thus: qHTS of Trypanosoma Brucei Inhibitors: LOPAC Validation (AID 624147). The following applies: purified enzyme assay, luminescence, 45 min; series mostly up to 57.5 µM. Put shortly:
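Luminescent Kinase-Glo Plus end-point after 45 min room-temperature reaction of T. brucei pyruvate kinase started with 130 uM ADP (final). Buffer TEA 50 mM pH 7.2 with KCl, MgCl2, BSA, Tween-20; titration-based qHTS with fitted concentration-effect curves.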
Turning to `CC(=O)O[C@]1(C(C)=O)CC[C@H]2[C@@H]3C=C(Cl)C4=CC(=O)[C@@H]5C[C@@H]5[C@]4(C)[C@H]3CC[C@@]21C`, the molecule was classed as inactive.

Take `COc1ccc(Cc2nccc3cc(OC)c(OC)cc23)cc1OC`: the result was inactive.

In the case of `COC(=O)[C@@H]1[C@H]2C[C@H]3c4[nH]c5ccccc5c4CCN3C[C@@H]2CC[C@@H]1O`, the molecule was called inactive.

On to `O=c1cc(-c2ccc(O)cc2)oc2cc(O)cc(O)c12`, for which the result was inactive.

On to `CC1(C)CCC2=C(O1)c1ccccc1C(=O)C2=O`, for which the molecule was called inactive.

As to `Clc1ccc(C(c2ccc(Cl)cc2)n2cc[n+](CC(OCc3ccc(Cl)cc3Cl)c3ccc(Cl)cc3Cl)c2)cc1` (stereo not drawn), the call was inactive.

In the case of `NC(N)=Nc1nc(CSCC/C(N)=N/S(N)(=O)=O)cs1`, the outcome was inactive.

With `O=c1c(-c2ccc(O)cc2)coc2cc(O)ccc12`, the result was inactive.

On to `CCN(CC)C(=O)c1ccc(O)c(OC)c1`, for which the outcome was inactive.

On to `O=C(NCCN1CCOCC1)c1ccc(Cl)cc1`, for which the molecule was classed as inactive.

As for `Clc1ccc(Cn2c(CN3CCCC3)nc3ccccc32)cc1`, the outcome was inactive.

On to `CC/C(=C(\c1ccccc1)c1ccc(OCCN(C)C)cc1)c1ccccc1`, for which the molecule was called inactive.

With `COc1cccc(-c2cc(=O)c3ccccc3o2)c1N`, the result was inactive.

The target of another assay is Glucagon-like peptide 1 receptor (Homo sapiens) (UniProt P43220). The assay can be described thus: qHTS of GLP-1 Receptor Agonists: LOPAC Validation (AID 624148).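 Note: luminescence from a luciferase reporter switched on by cAMP; higher luminescence signal means agonism.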 To be noted: GLP-1R agonist cell assay; series mostly up to 46.1 µM. Put shortly:
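Agonism scored as increased luciferase luminescence driven by cAMP in HEK293 clones carrying GLP-1R. Cells settled 12 hours, received compound for 4-6 hr at 37 deg C, 5% CO2, and were read after 12 min detection reagent at RT.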
Regarding `CC(=O)O[C@]1(C(C)=O)CC[C@H]2[C@@H]3C=C(Cl)C4=CC(=O)[C@@H]5C[C@@H]5[C@]4(C)[C@H]3CC[C@@]21C`, the molecule was called inactive.

With `C[N+](C)(C)CC(=O)O`, the outcome was inactive.

With `COC(=O)[C@@H]1[C@H]2C[C@H]3c4[nH]c5ccccc5c4CCN3C[C@@H]2CC[C@@H]1O`, the call was inactive.

With `O=c1cc(-c2ccc(O)cc2)oc2cc(O)cc(O)c12`, the molecule was classed as inactive.

Consider `CC1(C)CCC2=C(O1)c1ccccc1C(=O)C2=O`, for which the molecule was classed as inactive.

`Clc1ccc(C(c2ccc(Cl)cc2)n2cc[n+](CC(OCc3ccc(Cl)cc3Cl)c3ccc(Cl)cc3Cl)c2)cc1` (stereo not drawn): the result was inactive.

With `NC(N)=Nc1nc(CSCC/C(N)=N/S(N)(=O)=O)cs1`, the call was inactive.

With `O=c1c(-c2ccc(O)cc2)coc2cc(O)ccc12`, the molecule was called inactive.

In the case of `CCN(CC)C(=O)c1ccc(O)c(OC)c1`, the call was inactive.

`O=C(NCCN1CCOCC1)c1ccc(Cl)cc1`: the molecule was classed as inactive.

Turning to `Clc1ccc(Cn2c(CN3CCCC3)nc3ccccc32)cc1`, the result was inactive.

In the case of `CC/C(=C(\c1ccccc1)c1ccc(OCCN(C)C)cc1)c1ccccc1`, the outcome was inactive.

With `COc1cccc(-c2cc(=O)c3ccccc3o2)c1N`, the call was inactive.

As for `CC(C)OC(=O)C(C)(C)Oc1ccc(C(=O)c2ccc(Cl)cc2)cc1`, the outcome was inactive.
